Laboratory results taken from the supplement of paper PMC6555819.

Legend:
Assay in all cases: PBM binding z-score (relative to random genomic background probes); higher = stronger binding; sequences stand for … in GC…GCGATTGACAGCGTAGAATGAAGG
[1] = system: RARb homodimer (NR concentration 270 nM)
In short: (§1)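 Probes were double-stranded and carried 34-nt variable regions with direct-repeat seeds, single-nucleotide variants, half-site ablations and random human genomic background sequences, printed on custom Agilent 4×180K protein-binding microarrays. Arrays were incubated 1 h with ligand-free nuclear receptor dimers in PBS pH 7.4, 2% milk, 0.02% Triton X-100, 1 mM DTT, 0.2 mg/mL BSA and 0.4 mg/ml salmon testes DNA. Antibodies against each partner (one per run) detected binding, and scanned fluorescence was regression-normalized. Binding z-scores use the random background probes as reference.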

[2] = system: RARg:RXRa (NR concentration 270 nM, RXRa partner concentration 90 nM)
In short: as §1

[3] = system: RARg homodimer (NR concentration 270 nM)
In short: as §1

[4] = system: RXRa DBDmut IVT, anti-RXR (DBD mutation: RXRa K156A/R161A, NR concentration 90 nM)
In short: as §1

[5] = system: RXRa homodimer (NR concentration 180 nM)
In short: as §1

[6] = system: THRa:RXRa (NR concentration 90 nM, RXRa partner concentration 90 nM)
In short: as §1

[7] = system: THRa homodimer (NR concentration 90 nM)
In short: as §1

[8] = system: VDR homodimer (NR concentration 270 nM)
In short: as §1

Sequence | PBM binding z-score [1] | PBM binding z-score [2] | PBM binding z-score [3] | PBM binding z-score [4] | PBM binding z-score [5] | PBM binding z-score [6] | PBM binding z-score [7] | PBM binding z-score [8]
CCGAGTACGTTACGAGGGGGCATTCAGTGCGAAT | 1.5 | 1.85 | 1.41 | 3.95 | 1.17 | 2.36 | 0.395 | 4.78
CCAAGTAGGTTACGAGGGGGCATTCAGTGCGAAT | 2.46 | 3.53 | 3.14 | 1.89 | 2.52 | 3.6 | 0.736 | 3.82
ATATGTAGGTTAGGGTCCTTCAGAAAGTAGGGAA | 0.958 | 0.561 | 0.821 | 0.642 | 0.851 | 1.21 | 0.898 | 0.793
TCGAGTAGGTTACTGGGGCATTCAGGGATGAAGA | 0.974 | 0.621 | 0.564 | 0.0231 | 0.761 | 1.83 | -0.116 | -0.285
TTACAAAGGTGAGCTGAGGTCGTTGATCCAACTC | 2.56 | 2.97 | 2.69 | 0.365 | 2.51 | 4.84 | 1.73 | 2.57
CGAACTAGGTCACCAGGAGAGTGAAGAGGTTGGA | 3.18 | 4.34 | 5.04 | 1.08 | 3.02 | 2.98 | 1.09 | 0.207
ATCTCTAGGTGAAAGTTCAGTGAATCCCGAGGAT | 2.67 | 2.88 | 2.27 | 0.779 | 2.74 | 2.19 | 0.227 | 1.33
ATATGTAGGTTAGGGGCATTCAGAAAGTAGGGAA | 2.01 | 1.14 | 1.14 | 1.45 | 1.21 | 1.73 | 1.35 | 1.82
CCTAGTTGGTCAAGGTCTCACACGCTATAGGTAC | 1.32 | 0.677 | 1.21 | 1.08 | 0.272 | 0.956 | 1.03 | 0.887
TCATATAGGTAATAAAGGTGAAAGTCGGCATCTA | 1.76 | 1.51 | 0.992 | 1.83 | 2.06 | 1.59 | 0.669 | 0.491
CCTTACGGGTCAAGGTAATAGCACGGGTGGTACG | 2.82 | 4.6 | 4.42 | 0.648 | 4.79 | 2.66 | 0.382 | 0.423
ATCGAAAGGTCGACGAGGTGAGAATACACCGTTT | 3.04 | 4.56 | 4.16 | 1.15 | 4.87 | 4.05 | 0.736 | 0.942
AATACAGGGTCACTGGGCCAGAGTAGGTACGAAT | 3.72 | 5.73 | 5.37 | 2.35 | 6.2 | 3.59 | 1.3 | 2.73
CGTCAAAGTTCAACTAAGGTAACTTAAAGCACGC | 4.27 | 5.75 | 6.52 | 4.71 | 4.83 | 5.38 | 1.52 | 4.08
CATACACGGTCAGCTAGGCCAGAGTAGGGACGGC | 1.5 | 1.24 | 2.04 | -0.438 | 0.355 | 0.226 | -0.129 | -0.286
CGAATTAGGTCAAAGGACAGTGAAAGGCGACGTA | 3.18 | 4.17 | 4.47 | 1.73 | 3.37 | 3.09 | 1.4 | 0.401
ATATGTAGGATAGGGTCATTCAGAAAGTAGGGAA | 2.75 | 3.19 | 2.22 | 1.78 | 4.32 | 3.59 | 2.24 | 3.42
CCGTACGGGTCAAGGTTATAGCACGGGTGGTACG | 3.24 | 4.93 | 4.6 | 0.337 | 5.61 | 3.09 | 0.588 | 1.37
AGTCAAAGTTCACTAGGTTACGTAAGATTCAGCT | 4.27 | 5.33 | 6.12 | 4.29 | 4.53 | 2.55 | 0.508 | 3.98

Sequence | PBM binding z-score [1] | PBM binding z-score [2] | PBM binding z-score [3] | PBM binding z-score [4] | PBM binding z-score [5] | PBM binding z-score [6] | PBM binding z-score [7] | PBM binding z-score [8]
CCGAGTAGGTTACGCGGGGGCATTCAGTGCGAAT | 2.09 | 3.1 | 2.15 | 1.8 | 2.23 | 4.51 | 0.878 | 3.76
ATATGGAGGTTAGGGTCATTCAGAAAGTAGGGAA | 3.98 | 4.17 | 2.98 | 2.42 | 5.24 | 4.27 | 3.55 | 3.4
CCTGCTAGTTCATGGTCAGCTAATCTACAGTATG | 0.96 | 0.833 | 1.06 | 2.43 | 0.309 | 0.298 | -0.142 | 1.09
CCTACTGGGCCATTGAGAGGTCATTGATCATATG | 3.78 | 4 | 2.63 | 0.642 | 3.13 | 3.06 | 1.26 | 3.78
CCTACTGGGCCAAAGGTCTTTGATTCCAATGCTC | 0.557 | 0.154 | 0.0453 | -0.198 | 0.321 | 0.0869 | -0.594 | -0.573
TCGAGGAGGTTACGGGGGCATTCAGGGATGAAGA | 2.61 | 4.51 | 3.37 | 2.51 | 4.12 | 4.31 | 1.88 | 3.86
AATACAGGATCACTAGGCCAGAGTAGGTACGAAT | 0.388 | 0.343 | 0.495 | -0.317 | 0.367 | -0.0476 | -0.262 | 0.0243
CAAACTAGGTCAAAGGTCAACGTCGAGCCAACCA | 5.12 | 8.91 | 7.98 | 2.88 | 10.3 | 4.98 | 2.1 | 2.86
CAAACTAGGTCACGAAAGGTCAAATTCGAATGAC | 5.85 | 7.7 | 8.41 | 2.5 | 8.21 | 5.14 | 2.56 | 3.46
CTATGTAGGGTAAGGGGGTCATTCAGTTTGAAAG | 4.04 | 5 | 3.92 | 2.91 | 5.44 | 3.99 | 2.95 | 6.62
ATATGTAGGTTAGGGTCATTAAGAAAGTAGGGAA | 3.33 | 3.59 | 2.76 | 2.22 | 4.57 | 3.9 | 2.76 | 3.54
CGTCCAAGGTCAAGGGCAGTGAAAGAGACTCGAA | 4.22 | 5.8 | 6.3 | 3.02 | 5 | 3.87 | 2.22 | 1.92
TCGAGTAGGTTACGGGTGCATTCAGGGATGAAGA | 0.631 | 0.869 | 0.463 | 0.951 | 1.29 | 2.22 | -0.191 | 2.69
AATACAGGGACATCGTAGGCCAGAGTACGCACAG | 0.605 | 0.131 | 0.818 | 0.223 | -0.000453 | 1 | 0.426 | 0.53
AAATGTAGGTTAGGGTCATTCAGAAAGTAGGGAA | 3.49 | 3.99 | 3.4 | 2.78 | 5.29 | 4.02 | 3.35 | 3.92
CTATGTAGGTTAAGGGGGTGATTCAGTTTGAAAG | 1.97 | 2.23 | 1.77 | 1.42 | 2 | 2.21 | 1.73 | 2.22
TCGAGTAGGTTACGGGGGGATTCAGGGATGAAGA | 1.73 | 2.76 | 2.33 | 2.47 | 2.04 | 3.42 | 1.85 | 2.02
CGTCAACGTTCAACTAAGGTAACGTAAAGCACGC | 0.8 | 0.496 | 0.603 | 0.449 | 0.587 | 3.84 | 1.68 | 0.137
AATACAGGGTCACTTGGCCAGAGTAGGTACGAAT | 3.25 | 5.22 | 5.19 | 3.11 | 5.25 | 3.37 | 1.15 | 2.85

Sequence | PBM binding z-score [1] | PBM binding z-score [2] | PBM binding z-score [3] | PBM binding z-score [4] | PBM binding z-score [5] | PBM binding z-score [6] | PBM binding z-score [7] | PBM binding z-score [8]
CTATGTAGGTTAAGGGGGTCATTCCGTTTGAAAG | 3.76 | 5.11 | 4.02 | 2.32 | 5.96 | 3.58 | 1.83 | 5.23
CCTACTGGGCCATTCAGAGGTCATTGATCATATG | 3.93 | 4.35 | 2.99 | 1.44 | 3.55 | 3.14 | 1.18 | 3.37
CAAACTAGGTCAAAGGACAGTGAAAGGCGACGTA | 2.87 | 3.97 | 4.47 | 1.68 | 2.86 | 2.78 | 0.733 | 0.509
CTATGTAGGTTAAGGGGGTCGTTCAGTTTGAAAG | 2.42 | 2.9 | 2.06 | 1.7 | 2.93 | 2.7 | 1.62 | 4.04
CCGAGTAGGTTGCGAGGGGGCATTCAGTGCGAAT | 1.77 | 1.99 | 1.28 | 1.58 | 1.27 | 3.09 | 0.684 | 3.23
CGAACTAGGTCAAAGGAGAGTGAAAGGCGACGTA | 2.43 | 3.75 | 4.22 | 1.62 | 3 | 2.32 | 0.277 | 0.0165
CCTCGGAGGACACCAGGAGGTCAGAGCTGCCAGA | 3.49 | 3.94 | 3.53 | -0.302 | 2.11 | 2.93 | 1.37 | 1.13
ATCGAAGGGTCGAAGGTGAGTATACCCACCCGAA | 1.32 | 2.67 | 1.99 | 0.0916 | 3.12 | 1.05 | -0.355 | 0.519
AGACAAAGTTCAGGACGAGGTAACGTAAAGCACG | 3.04 | 4.75 | 4.73 | 2.87 | 2.9 | 3.86 | 1.51 | 2.08
CCGAGTATGTTACGAGGGGGCATTCAGTGCGAAT | 1.63 | 1.76 | 1.26 | 2.1 | 1.31 | 2.31 | 0.458 | 3.74
ACTTACGGGTCAACGGGGTTATAGCACGCGTATA | 3.81 | 5.9 | 5.07 | 2.6 | 6.78 | 4.23 | 1.08 | 3.81
CGAACTAGGTCACCAGGGCAGTGAAGAGGTTGGA | 3.62 | 4.53 | 5.52 | 1.03 | 3.26 | 3.09 | 1.39 | 0.712
CGAACTGGGTCACCAGGACAGTGAAGAGGTTGGA | 2.84 | 4.16 | 4.22 | 0.542 | 3.41 | 2.91 | 0.811 | 0.0235
CCGAGTAGGTTACGAGGGGGCATGCAGTGCGAAT | 2.07 | 3.17 | 2.67 | 1.12 | 2.12 | 3.73 | 0.433 | 2.6
CTATGTAGGTTCAGGGGGTCATTCAGTTTGAAAG | 3.91 | 5.72 | 3.84 | 3.68 | 7.14 | 3.7 | 2.11 | 6.83
CATACTAGGTCAAAGGTCAAAGTCGAGCCAACCA | 5.51 | 8.9 | 7.33 | 3.12 | 9.95 | 4.98 | 2.11 | 3.51
CGAACTAGGTCAAAGGACAGTAAAAGGCGACGTA | 2.85 | 4.05 | 4.79 | 1.33 | 3.25 | 2.75 | 0.556 | 0.392
CGAACTAGGTCACCAGGACAGTGACGAGGTTGGA | 3.61 | 4.59 | 5.52 | 1.22 | 3.43 | 3.55 | 1.99 | 0.698
